Source: PubChem BioAssay (NCI)
Compounds without any hit were thinned out: in the full panel of roughly 83,000, 20% have a hit.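 Plates (96-well) were seeded with cells, treated with compound at one concentration, and incubated for 48 hours before percent growth was determined.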 Calls of active or inactive are those of the source. Rule for the calls: active = growth percent below 10; inactive = the rest.

Tests used:
Test in all cases: NCI-60 one-dose screen, 48 h (100 = growth as untreated, 0 = no growth, -100 = all killed)
Conditions in all cases: 10 µM unless noted
DU-145 prostate = system: DU-145 prostate
K-562 leukemia = system: K-562 leukemia
MALME-3M melanoma = system: MALME-3M melanoma
MDA-MB-231 breast = system: MDA-MB-231 breast
RXF 393 renal = system: RXF 393 renal
SF-268 CNS = system: SF-268 CNS
SF-295 CNS = system: SF-295 CNS
SF-539 CNS = system: SF-539 CNS
UACC-257 melanoma = system: UACC-257 melanoma
M14 melanoma = system: M14 melanoma
HCT-15 colon = system: HCT-15 colon
HT29 colon = system: HT29 colon
SNB-75 CNS = system: SNB-75 CNS
SNB-19 CNS = system: SNB-19 CNS
U251 CNS = system: U251 CNS
PC-3 prostate = system: PC-3 prostate
SK-MEL-5 melanoma = system: SK-MEL-5 melanoma
UACC-62 melanoma = system: UACC-62 melanoma
LOX IMVI melanoma = system: LOX IMVI melanoma
SK-MEL-28 melanoma = system: SK-MEL-28 melanoma

Measured: growth

CC(=O)/C(=C/c1ccc([N+](=O)[O-])cc1)C(=O)c1ccccc1
active: LOX IMVI melanoma -28.5%
inactive: DU-145 prostate 92.6% | K-562 leukemia 31.3% | MALME-3M melanoma 89.1% | MDA-MB-231 breast 91.4% | RXF 393 renal 74.2% | SF-268 CNS 76.1% | SF-295 CNS 93.3% | SF-539 CNS 102% | UACC-257 melanoma 76.3% | M14 melanoma 79.8% | HCT-15 colon 60.6% | HT29 colon 41.1% | SNB-75 CNS 88.5% | SNB-19 CNS 92.5% | U251 CNS 71.3% | PC-3 prostate 63.4% | SK-MEL-5 melanoma 87.5% | UACC-62 melanoma 77.2% | SK-MEL-28 melanoma 91.6%

O=c1ccc(=O)n(-c2nc(-c3ccc([N+](=O)[O-])cc3)cs2)[nH]1
inactive: DU-145 prostate 97.7% | K-562 leukemia 95.2% | MALME-3M melanoma 114% | MDA-MB-231 breast 105% | RXF 393 renal 88.4% | SF-268 CNS 95% | SF-295 CNS 98.1% | SF-539 CNS 97.3% | UACC-257 melanoma 102% | M14 melanoma 101% | HCT-15 colon 96% | HT29 colon 55.6% | SNB-75 CNS 92% | SNB-19 CNS 96.1% | U251 CNS 95.6% | PC-3 prostate 98.6% | SK-MEL-5 melanoma 95.6% | UACC-62 melanoma 90.7% | LOX IMVI melanoma 98.5% | SK-MEL-28 melanoma 105%

CCOC(=O)c1ccccc1-c1c2ccc(=[N+](C)C)cc-2oc2cc(N(C)C)ccc12
active: SF-295 CNS -26.9% | SF-539 CNS -5.48% | UACC-257 melanoma 5.13% | HT29 colon -0.175% | SNB-75 CNS 7.68% | PC-3 prostate 5.32% | SK-MEL-5 melanoma -68.1% | UACC-62 melanoma 9.47%
inactive: DU-145 prostate 25.3% | K-562 leukemia 10.2% | MALME-3M melanoma 28.2% | MDA-MB-231 breast 11.7% | RXF 393 renal 18.4% | SF-268 CNS 20.8% | M14 melanoma 13.5% | HCT-15 colon 70.2% | SNB-19 CNS 18.2% | U251 CNS 14.6% | LOX IMVI melanoma 94.6% | SK-MEL-28 melanoma 32%

O=C(NCc1cccc(CNC(=O)Nc2nc3ccccc3[nH]2)c1)Nc1nc2ccccc2[nH]1
active: DU-145 prostate -32.6% | K-562 leukemia 0.347% | MALME-3M melanoma -74.2% | MDA-MB-231 breast -66.6% | SF-268 CNS 0.441% | SF-295 CNS 5.41% | UACC-257 melanoma -54.1% | M14 melanoma -77.4% | HT29 colon -45.7% | SNB-75 CNS -42.2% | SNB-19 CNS 9.35% | U251 CNS -77.9% | PC-3 prostate -59.8% | SK-MEL-5 melanoma -46.5% | UACC-62 melanoma -15.9% | LOX IMVI melanoma -20.4% | SK-MEL-28 melanoma -76.9%
inactive: RXF 393 renal 43.1% | SF-539 CNS 27.5% | HCT-15 colon 69.5%

COc1ccc(C#Cc2ccc(=O)oc2-c2cc(OC)c(OC)c(OC)c2)cc1O
inactive: DU-145 prostate 58.5% | K-562 leukemia 16.8% | MALME-3M melanoma 38.8% | MDA-MB-231 breast 59.9% | RXF 393 renal 57.8% | SF-268 CNS 69.7% | SF-295 CNS 23.5% | SF-539 CNS 47.6% | UACC-257 melanoma 53% | M14 melanoma 33.9% | HCT-15 colon 30.7% | HT29 colon 33.9% | SNB-75 CNS 40.1% | SNB-19 CNS 54.6% | U251 CNS 39.7% | PC-3 prostate 40.6% | SK-MEL-5 melanoma 24.5% | UACC-62 melanoma 44% | LOX IMVI melanoma 41.4% | SK-MEL-28 melanoma 59%

O=C(Nc1cnc(Nc2ccc(N3CCOCC3)nc2)nc1Oc1ccc(C(F)(F)F)cc1)c1ccncc1
inactive: DU-145 prostate 66% | K-562 leukemia 78.7% | MALME-3M melanoma 96.9% | MDA-MB-231 breast 94.5% | RXF 393 renal 93.1% | SF-268 CNS 86.3% | SF-295 CNS 104% | UACC-257 melanoma 92.8% | M14 melanoma 99% | HCT-15 colon 96.9% | HT29 colon 101% | SNB-75 CNS 89.8% | SNB-19 CNS 91.1% | U251 CNS 92.1% | PC-3 prostate 97.4% | SK-MEL-5 melanoma 95.3% | UACC-62 melanoma 94.1% | LOX IMVI melanoma 86% | SK-MEL-28 melanoma 95.8%
active: SF-539 CNS -53.1%

O=C(Oc1ccc(CCl)cc1)c1ccccc1
active: DU-145 prostate -92.9% | K-562 leukemia -37.5% | MALME-3M melanoma -69.3% | MDA-MB-231 breast -82% | RXF 393 renal -90.5% | SF-268 CNS -79.3% | SF-295 CNS -92.5% | SF-539 CNS -87.6% | UACC-257 melanoma -67.4% | M14 melanoma -82.7% | HCT-15 colon -87.4% | HT29 colon -58.4% | SNB-75 CNS -98.6% | SNB-19 CNS -86.4% | U251 CNS -86.3% | PC-3 prostate -91.3% | SK-MEL-5 melanoma -99% | UACC-62 melanoma -76.9% | LOX IMVI melanoma -85.1% | SK-MEL-28 melanoma -75.6%

COc1ccc(-c2nc(-c3cn(C)c4ncccc34)cs2)cc1
active: MALME-3M melanoma -54.9% [100 µM] | RXF 393 renal -12.6% [100 µM] | SF-295 CNS -25.5% [100 µM] | SF-539 CNS -67.2% [100 µM] | M14 melanoma -69.6% [100 µM] | HCT-15 colon -1.17% [100 µM] | HT29 colon -63.2% [100 µM] | SNB-75 CNS -3.6% [100 µM] | U251 CNS 3.9% [100 µM] | PC-3 prostate -28.2% [100 µM] | SK-MEL-5 melanoma -83.4% [100 µM] | UACC-62 melanoma -20.1% [100 µM] | LOX IMVI melanoma -47.1% [100 µM]
inactive: DU-145 prostate 15.2% [100 µM] | K-562 leukemia 11% [100 µM] | MDA-MB-231 breast 15.9% [100 µM] | SF-268 CNS 23.4% [100 µM] | UACC-257 melanoma 17.5% [100 µM] | SNB-19 CNS 23.2% [100 µM] | SK-MEL-28 melanoma 37.9% [100 µM]

CCOc1cccc(/C=N/NC(=O)c2cccc(Nc3ccnc(C(F)(F)F)c3)c2)c1O
inactive: DU-145 prostate 19.2% | K-562 leukemia 28.7% | MALME-3M melanoma 30.9% | MDA-MB-231 breast 45% | RXF 393 renal 47.4% | SF-268 CNS 26.7% | SF-295 CNS 30.3% | SF-539 CNS 14.8% | UACC-257 melanoma 37.3% | HCT-15 colon 28.8% | HT29 colon 53.2% | SNB-75 CNS 36.4% | SNB-19 CNS 35.1% | U251 CNS 37% | PC-3 prostate 59.1% | SK-MEL-5 melanoma 34.7% | LOX IMVI melanoma 11.8% | SK-MEL-28 melanoma 34.6%
active: M14 melanoma -6.87% | UACC-62 melanoma 0.213%

CN(CCCNC(=O)CCOCCOCCOCCNC(=O)Cc1ccc2ccc3cccc4ccc1c2c34)CCCNc1cc(-c2ccc3ccccc3c2)nc2ccccc12
active: DU-145 prostate -95.8% | K-562 leukemia -88.3% | MALME-3M melanoma -69.6% | MDA-MB-231 breast -70.7% | RXF 393 renal -37.7% | SF-268 CNS -82.9% | SF-295 CNS -71.1% | SF-539 CNS -98.6% | UACC-257 melanoma -70% | M14 melanoma -89.7% | HCT-15 colon -77.5% | HT29 colon -87.6% | SNB-75 CNS -95.7% | SNB-19 CNS -95.1% | U251 CNS -70.7% | PC-3 prostate -93.6% | SK-MEL-5 melanoma -96% | UACC-62 melanoma -65.9% | LOX IMVI melanoma -43.7% | SK-MEL-28 melanoma -94%

CCN(CC)CCCN1C(=O)c2c(c(C)c3c(oc4ccc(O)cc43)c2C)C1=O
inactive: MALME-3M melanoma 87% | RXF 393 renal 61.3% | SF-268 CNS 66% | SF-295 CNS 109% | UACC-257 melanoma 102% | M14 melanoma 86.6% | SNB-75 CNS 90.4% | SNB-19 CNS 77.4% | U251 CNS 47.3% | PC-3 prostate 79.7% | SK-MEL-5 melanoma 48.4% | UACC-62 melanoma 96% | SK-MEL-28 melanoma 81.8%
active: DU-145 prostate -58.8% | K-562 leukemia 3.9% | MDA-MB-231 breast -80.9% | SF-539 CNS 1.71% | HCT-15 colon -77.5% | HT29 colon -40.3% | LOX IMVI melanoma -95.8%

COc1cc(-c2nc3sccn3c2-c2ccnc(NCCNS(=O)(=O)c3ccc(Cl)cc3)n2)ccc1F
active: SK-MEL-5 melanoma -14.7% | UACC-62 melanoma -45.3%
inactive: DU-145 prostate 32.3% | K-562 leukemia 13.6% | MALME-3M melanoma 31.3% | MDA-MB-231 breast 69% | RXF 393 renal 33.2% | SF-268 CNS 30.6% | SF-295 CNS 40.5% | SF-539 CNS 80% | UACC-257 melanoma 45.1% | M14 melanoma 21.5% | HCT-15 colon 20.6% | HT29 colon 22.8% | SNB-75 CNS 85.6% | SNB-19 CNS 78.8% | U251 CNS 55.6% | PC-3 prostate 13.1% | LOX IMVI melanoma 19.2% | SK-MEL-28 melanoma 44.9%

FC(F)(F)c1ccc(Cn2cc(CSc3nc4ccccc4s3)nn2)cc1
inactive: DU-145 prostate 108% | K-562 leukemia 97.1% | MALME-3M melanoma 111% | MDA-MB-231 breast 99% | RXF 393 renal 104% | SF-268 CNS 101% | SF-295 CNS 95.8% | SF-539 CNS 106% | UACC-257 melanoma 87% | M14 melanoma 100% | HCT-15 colon 101% | HT29 colon 94.4% | SNB-75 CNS 94% | SNB-19 CNS 101% | U251 CNS 96.3% | PC-3 prostate 95.7% | SK-MEL-5 melanoma 105% | UACC-62 melanoma 87.3% | LOX IMVI melanoma 110% | SK-MEL-28 melanoma 105%

C[n+]1ccc(CCc2c[nH]c3ccccc23)cc1
inactive: DU-145 prostate 111% | K-562 leukemia 102% | MALME-3M melanoma 76.1% | MDA-MB-231 breast 92.7% | RXF 393 renal 118% | SF-268 CNS 94.4% | SF-295 CNS 94.5% | SF-539 CNS 95.7% | UACC-257 melanoma 104% | M14 melanoma 95.1% | HCT-15 colon 99.7% | HT29 colon 88.8% | SNB-75 CNS 74.6% | SNB-19 CNS 102% | U251 CNS 95.2% | PC-3 prostate 84% | SK-MEL-5 melanoma 104% | UACC-62 melanoma 101% | LOX IMVI melanoma 94.6% | SK-MEL-28 melanoma 100%
